# JMJD2E inh: inhibitors of human JMJD2E histone demethylase | B2RXH2 | JMJD2E catalytic domain, FDH-coupled NADH fluorescence (FDH is formaldehyde dehydrogenase) | Potency, µM (highest dose often 57.1 µM), inactives show at the top dose activity change, negative = inhibition, actives largely listed as inhibitors | 230,000 tested, 1.6% active | AID 2147;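 note: potency is the fitted concentration of half-maximal effect; 0% = wells with enzyme and -100% = buffer wells without enzyme; nearly all actives have a fitted effect of over 50% in size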
# PNC inhibitor: perinucleolar compartment assembly inhibition; PC3M PTB-GFP, PNC prevalence imaging, 16 h; stronger effect = lower value; activity change (PNC), negative = inhibition, % at 10 µM; 140,000 tested, 3.1% active; AID 2417;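 active = readout at or below -70, meaning at least 70% loss of cells showing the perinucleolar compartment, a nuclear body marking cancer cells; inconclusive = readout between -30 and a set limit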;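 note: plate controls were DMSO wells for no effect and camptothecin positive control wells for full effect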
#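 Read-out is percentage of cells bearing a perinucleolar compartment, from automated 20x imaging of fixed, Hoechst-stained PC3M PTB-GFP cells. Cells were seeded 4 h, then exposed 16 h to compound (23 nl of library stock) in duplicate plates.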
# ALDH1A1 block: blocks purified human ALDH1A1 activity; Purified ALDH1A1, NADH fluorescence, propionaldehyde substrate; Potency, µM (highest dose often 75.3 µM), inactives show at the top dose activity, negative = inhibition, hits mostly inhibitors; 220,000 tested, 7.3% active; AID 1030;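 note: potency is the fitted concentration of half-maximal effect; plate controls were no enzyme wells and a reference inhibitor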
# Target sequence (P00352 whole entry, looked up): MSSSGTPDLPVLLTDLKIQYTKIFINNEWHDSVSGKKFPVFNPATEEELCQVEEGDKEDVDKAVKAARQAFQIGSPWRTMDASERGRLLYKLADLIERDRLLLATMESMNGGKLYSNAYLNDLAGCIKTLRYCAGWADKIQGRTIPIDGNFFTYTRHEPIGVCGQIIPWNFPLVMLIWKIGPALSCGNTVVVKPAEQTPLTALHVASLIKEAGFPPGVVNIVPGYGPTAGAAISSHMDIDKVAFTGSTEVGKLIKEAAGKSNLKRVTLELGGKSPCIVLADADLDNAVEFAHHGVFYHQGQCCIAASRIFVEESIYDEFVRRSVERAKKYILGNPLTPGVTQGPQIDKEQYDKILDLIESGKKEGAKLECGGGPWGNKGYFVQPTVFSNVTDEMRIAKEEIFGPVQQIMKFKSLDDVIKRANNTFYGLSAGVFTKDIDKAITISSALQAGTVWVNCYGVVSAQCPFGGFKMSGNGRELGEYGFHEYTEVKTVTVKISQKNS
# HPGD inh: blocks human HPGD enzyme activity; purified HPGD, NADH fluorescence kinetic, PGE2 substrate; Potency, µM, for inactives: at the top dose activity change, negative = inhibition, most hits filed as inhibitors; 150,000 tested, 4.3% active; AID 894; note: potency is the fitted concentration of half-maximal effect
#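 NADH formation kinetics: reaction with 30 uM PGE2 and 1 mM NAD+ (final), 20 nM enzyme, Tris-HCl pH 8 with Tween 20, after 15 min compound preincubation at room temperature. Fluorescence change, last versus first of five reads.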
# * = called active by the depositor; u = inconclusive; x = not tested or not shown; ! = a repeat was not active; [ ] = dose if it differs, or a comment. Sampled rows, rich in hits. Any-hit rate of the full collection: about 11%. Unless noted, calls come from the whole dose curve; as a rule, active = well fitted inhibition curve with a large enough effect (not every such curve was filed as active); inconclusive = small, poorly fitted or top-dose-only effect, or another doubt; inactive = no such curve, though single readings can be large or run the other way. Unless noted, % is set by controls: 0 for no effect and ±100 for the full control effect.
SMILES,JMJD2E inh,PNC inhibitor,ALDH1A1 block,HPGD inh
COc1cc(C2NC(=O)NC(O)(C(F)(F)F)C2C(=O)c2cccs2)ccc1O (configuration not stated),-1%,3,22µM*,-7%
CCc1ccc(C(=O)NC(=S)Nc2ccc(N3CCOCC3)cc2)cc1,-1%,x,11µM*,x
NS(=O)(=O)c1ccc(NC(=O)Nc2ccccc2F)cc1,x,x,3%[13.5 µM],-1%
COc1ccc(/C=C/C(=O)N2CCN(C)CC2)cc1S(=O)(=O)N1CCCCC1,-6%,x,u,x
O=C(Cc1cccs1)NNC(=S)NC(=O)c1ccccc1,u,-9,u,-17%
Cn1cnc2nc(NCCO)nc(NCc3ccccc3)c21,x,x,-8%,x
COc1cc(S(=O)(=O)N2CCCCC2)ccc1NC(=O)c1ccc(F)cc1,u,22,u,10%
COc1ccc(NC2=NCC(=O)N2c2ccccc2)c(OC)c1,-1%,-94*,3%,2%
Cc1ccc(S(=O)(=O)NCCCC(=O)C=[N+]=[N-])cc1,4%,-109*,13µM*,-4%
O=C(NC(=S)Nc1ccc(N2CCOCC2)cc1)c1cncc(Br)c1,-14%,23,u,18µM*
COc1cc2c(cc1OC)C(c1ccccc1)N(C(=O)c1ccco1)CC2 (configuration not stated),-6%,38,u,u
CC(=O)c1cc(-c2ccc(F)cc2)n(CCC(=O)Nc2cccc(C)n2)c1C,-2%,x,-10%,x
CS(=O)(=O)N(Cc1ccccc1)c1ccc(C(=O)NCc2ccccc2)cc1,4%,u,6%,-8%
O=C(O)CCc1ccc(-c2ccccc2)[nH]1,x,x,-9%[13.5 µM],-15%
Cc1ccc(-c2nn3c(C)nnc3s2)cc1NC(=O)c1ccc(OC(C)C)cc1,8%,u,13µM*,1.1µM*
O=C(COC(=O)Cc1cn2ccsc2n1)Nc1nc2ccccc2s1,1%,-100*,-13%,-4%
COc1ccc(NCc2nnc(SCC(=O)c3ccc(OC)cc3)o2)cc1,-7%,u,16µM*,-10%
CC1CCN(c2nnc(N3CCC(C)CC3)c3ccccc23)CC1,10%,x,11%,x
CCOC(=O)c1ccc(Nc2nc(C)cc(C)c2C#N)cc1,u,-27,u,u
O=C(NCc1ccccn1)[C@H]1C[C@@H]1[C@H](NP(=O)(c1ccccc1)c1ccccc1)c1ccccc1,-3%,57,-6%,-14%
CCC(C)(C(=O)NC1CCCC1)N(Cc1cccs1)C(=O)Cc1cccs1 (configuration not stated),-2%,15,-6%,4%
Cc1sc2nc(CN3CCOCC3)[nH]c(=O)c2c1-c1ccccc1,-11%,-110*,-19%,1%
O=C(CCC(=O)c1cccs1)c1cccs1,3%,-6,28µM*,-28%
FC(F)(F)c1cnc(NNC(=S)Nc2ccc(Cl)cc2)c(Cl)c1,u,u,5µM*,-25%
O=C1c2c(O)cc(O)cc2O[C@H](c2ccc(O)c(O)c2)[C@H]1O,20µM*,x,x,x
SMILES,JMJD2E inh,PNC inhibitor,ALDH1A1 block,HPGD inh
CCCCCC(=O)Nc1cccc(C2=NOC3(C2)C[C@@H](C(N)=O)N(C(=O)c2ccc(Cl)cc2)C3)c1 (some centres not stated),-6%,x,x,x
Cc1[nH]nc2c1/C(=N/O)CC(c1ccccc1)C2 (configuration not stated),10%,37,-11%,14µM*
Cc1nn(C)c(Oc2cccc(Cl)c2)c1C(=O)Nc1ccc(F)cc1,2%,14,-1%,-11%
CCOC(=O)C1=NN(C(=O)c2ccccc2)C(O)(c2ccc(C)cc2)C1 (configuration not stated),-22%,-95*,-8%,-5%
O=C(N/N=C\c1cc(Br)cs1)C1COc2ccccc2O1 (configuration not stated),-2%,-28,20µM*,-8%
c1ccc(-c2nnc3sc(CN4CCc5ccccc54)cn23)cc1,2%,143,u,11µM*
CCCCn1cnc(C(=O)OCC)c1N,4%,10,5%,-1%
CSc1nc(-c2ccco2)nn1C(=O)Cc1ccccc1,-2%,u,11%,-13%
COc1cccc(OC)c1C(=O)NC(=S)Nc1ccc(S(=O)(=O)Nc2nccs2)cc1,0%,x,-5%,x
CCOc1cc(C)c(Cl)cc1S(=O)(=O)N1CCCC1,4%,-17,8%,1%
CC(C)C1CC(CCN)(Cc2ccccc2)CCO1 (configuration not stated),7%,x,-6%,x
Cc1oc(C(C)(C)C)c(CN2CCOCC2)c1C(=O)O,2%,x,-8%,x
COc1ccc(N/N=C(/C)c2cnnc(-c3ccccc3)n2)cc1,-7%,-5,9.5µM*,-1%
CC1(C(=O)NCCN2CCOCC2)C=CC2(CCCCC2)N1C(=O)c1ccccc1 (configuration not stated),5%,68,-3%,-7%
O=S(=O)(c1ccc(NC(=S)Nc2ccccc2)cc1)N1CCOCC1,-20%,19,20µM*,-6%
Brc1ccc2nc3c(n2c1)CCCC3,6%,21,2%,-16%
O=C(NCCOC(=O)c1ccc(C(=O)OCCNC(=O)c2ccccc2)o1)c1ccccc1,0%,-10,u,7.9µM*
O=[N+]([O-])c1cc(-c2ccc(C(=S)N3CCOCC3)o2)ccc1Cl,3%,x,4µM*,x
COC(=O)C1=C(C)NC(=S)NC1/C=C/c1ccccc1 (configuration not stated),8%,x,1.1µM*,x
COc1ccc(C(=O)CCNc2cccc(Cl)c2)cc1,-5%,-16,3.2µM*,0%
O=C(NCc1cccs1)c1ccc(N2CCCCC2)nc1,10%,-12,13µM*,16µM*
O=C(CSc1n[nH]c(-c2ccccc2Br)n1)NCCN1C(=O)CSC1=O,-1%,34,9%,x
Cc1ccc(-n2c(N)c(C(=O)Nc3ccccc3F)sc2=S)cc1C,-5%,x,10µM*,x
COc1ccc(COC(=O)N/N=C2/C[C@@H](O)[C@@H](O)[C@@H]3[C@H]4C(=O)N(c5ccc(F)cc5F)C(=O)[C@@H]4CC[C@H]23)cc1,x,x,-3%[13.5 µM],x
CNC(=S)N/N=C/c1ccc(OCC(=O)Nc2c(C)cc(C)cc2C)c(OC)c1,5%,26,11%,-19%
COc1ccccc1CNc1cc(-c2cccc(NS(C)(=O)=O)c2)ncn1,u,x,-2%,-23%
C1CCCNCC1,x,x,22µM*,-11%
O=c1[nH]nc(Cc2ccc3ccccc3n2)c2ccccc12,3%,-23,9%,x

# High-throughput results from PubChem BioAssay.
